# Compound activity as filed in PubChem.
# ELG1 genotoxic = qHTS screen for small molecules that induce genotoxicity in human embryonic kidney (HEK293T) cells expressing luciferase-tagged ELG1; HEK293T ELG1-luciferase reporter, luminescence, 16 h; actives 1.3% (n = 330,000); Potency, µM (highest dose often 46 µM), inactives show at the highest dose activity change, positive = activation, usual class: activators; also: % of control where 0% means no effect; nearly all actives have a fitted effect of over 60% in size
#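 Reporter readout depends on ELG1 protein level, which increases with genetic stress. After 16 hr compound exposure at 37 °C, luciferase activity was quantified using ONE-Glo.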
# FLuc counter = qHTS profiling assay for firefly luciferase inhibitor/activator using purifed enzyme and Km concentrations of substrates (counterscreen for miR-21 project); Luciferin 4-monooxygenase (Photinus pyralis), P08659; purified FLuc, Km substrates, luminescence inhibition; Potency, µM (top dose mostly 57.5 µM), inactives show at the top dose activity change, negative = inhibition, usual class: inhibitors; actives 6.9% (n = 360,000); AID 588342, 2011;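 also: plate controls were vehicle for no effect and reference inhibitor for full effect; nearly all actives have a fitted effect of over 55% in size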
# Target sequence (P08659 whole entry, looked up): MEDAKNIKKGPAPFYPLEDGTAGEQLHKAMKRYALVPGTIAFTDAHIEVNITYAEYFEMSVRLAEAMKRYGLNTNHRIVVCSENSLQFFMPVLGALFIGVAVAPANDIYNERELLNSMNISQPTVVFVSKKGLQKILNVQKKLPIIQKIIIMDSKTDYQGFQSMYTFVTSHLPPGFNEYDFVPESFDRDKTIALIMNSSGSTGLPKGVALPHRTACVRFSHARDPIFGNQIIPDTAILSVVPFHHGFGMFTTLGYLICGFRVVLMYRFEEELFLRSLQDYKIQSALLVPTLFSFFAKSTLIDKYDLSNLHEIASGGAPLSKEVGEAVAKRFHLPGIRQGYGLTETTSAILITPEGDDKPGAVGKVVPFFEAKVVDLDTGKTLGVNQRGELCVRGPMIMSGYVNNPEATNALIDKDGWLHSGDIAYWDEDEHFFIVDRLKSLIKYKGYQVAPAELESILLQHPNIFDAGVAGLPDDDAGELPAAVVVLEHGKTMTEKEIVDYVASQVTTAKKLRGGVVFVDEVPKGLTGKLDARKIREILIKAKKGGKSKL
#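 Purified P. pyralis luciferase, 10 nM final, with Km-level 10 uM D-luciferin and 10 uM ATP in 50 mM Tris acetate pH 7.5, 10 mM Mg acetate, 0.01% Tween-20, 0.05% BSA; 6-point qHTS titration about 60 µM downward; luminescence read.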
# NPC1 prom act = qHTS Assay for NPC1 Promoter Activators; actives 2.4% (n = 320,000); Potency, µM (series often up to 9.22 µM), without a hit: top-dose activation, usual class: activators; Huh7 NPC1 promoter luciferase reporter, 24 h; also: % of control where 0% means no effect; nearly all actives have a fitted effect of over 60% in size
#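 Huh7 cells stably carrying NPC1 promoter–luciferase, plated in Opti-MEM with 10% FBS for 2 h, were exposed to compound in DMSO for 24 h at 37 °C; luciferase reagent was added for 10 min and luminescence read.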
# Rab9 prom act = qHTS Assay for Rab9 Promoter Activators. actives 2.8% (n = 320,000). Potency, µM (titrated, usually from 9.22 µM), without a hit: at the top dose activation, negative = inhibition, actives largely listed as activators. Huh7 Rab9 promoter-luciferase reporter, luminescence, 24 h; also: % of control where 0% means no effect; nearly all actives have a fitted effect of over 60% in size
#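 Using Huh7 cells stably transfected with Rab9 promoter–luciferase, compounds were incubated 24 h at 37 °C, 5% CO2; luciferase luminescence was read 10 min after reagent addition.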
# SMN2 splice enh = qHTS Assay for Enhancers of SMN2 Splice Variant Expression | HEK293 SMN2-luciferase splicing reporter, luminescence, 30-36 h | AID 1458, 2008 | actives 2.8% (n = 210,000) | Potency, µM (top dose mostly 46.1 µM), inactives show at the top dose activity change, positive = activation, hits mostly activators; also: % of control where 0% means no effect; nearly all actives have a fitted effect of over 55% in size
#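 qHTS luciferase splicing reporter: luminescence rises when SMN2 exon 7 is included in transfected HEK293 cells. Compound exposure lasted 30-36 h at 37C, with 4.5 mM final sodium butyrate as control, followed by a ONE-Glo read.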
# An asterisk follows results filed as active; ? = inconclusive; nt = no result given; [ ] = another dose, or the depositor's remark. Shown are actives, neighbours in structure and some others; about 7.4% of the full set was active somewhere. Calls follow the shape of the dose curve; as a rule, active = well fitted curve in the direction sought with a large enough effect; inconclusive = small, poorly fitted or top-dose-only effect, or another doubt; inactive = no such curve, though single readings can be large; an effect the other way counts as inactive or inconclusive. Potency is read from the fitted curve at half-maximal effect.
SMILES,ELG1 genotoxic,FLuc counter,NPC1 prom act,Rab9 prom act,SMN2 splice enh
N#C/C(=C\c1ccc(-c2ccc(F)cc2F)o1)c1nc2ccccc2[nH]1,nt,-11%,nt,nt,3%
COc1ccccc1C(=O)Nc1c(C(=O)N(C)c2ccccc2)sc2nc(C)cc(C)c12,nt,1%,nt,nt,6%
CCOc1ccc(CCNC(=O)c2cc3c(s2)-c2ccccc2OC3)cc1OCC,nt,-7%,nt,nt,-26%
Oc1ccc(Nc2nc(-c3ccc(Cl)cc3)nc3ccccc23)cc1,nt,?,nt,nt,22%
CCN1CCOC(=O)C1CC(=O)Nc1cc(Cl)ccc1C (stereo not given),nt,1%,nt,nt,4%
Cc1nn(-c2ccccc2)c(C)c1Cc1ccc(O)cc1,3%,24µM*,?,?,nt
Cc1nc(NC2CCCCC2)c2nc(-c3ccccc3)n(CC3CCN(C)CC3)c2n1,nt,nt,nt,nt,0%
CCOc1ccc(C(=O)NC(C)CCc2ccccc2)cc1 (stereo not given),1%,0%,5%,7%,nt
CCc1ccc(C(=O)/C=C/c2cnn(C)c2C)s1,13µM*,0.6µM*,4µM*,3.5µM*,13µM*
Cc1ccc(-c2cc(C(=O)N3CCOCC3)no2)cc1,?,0.54µM*,0.32µM*,0.32µM*,nt
Clc1cccc(Cl)c1C(Nc1nncs1)Nc1nncs1,nt,nt,nt,nt,4%[9.22 µM]
COc1ccc(-c2nc(C)ncc2-c2ccccc2)c(O)c1,1%,1%,7%,-4%,nt
CC(C)Oc1ccc(C(=O)Nc2cccc3cccnc23)cc1,10%,11µM*,11%,20%,nt
O=C(Cn1c(=O)n(CC2CCCO2)c(=O)c2ccccc21)Nc1ccc(F)cc1F (stereo not given),nt,4%,nt,nt,-9%
CC(C)C(=O)Nc1ccccc1OCc1cc(=O)n2ccccc2n1,nt,-8%,nt,nt,nt
O=C(Nc1nc2ccc(Cl)cc2s1)c1cc(=O)c2ccccc2o1,nt,?,nt,nt,14%
O=c1oc2ccccc2cc1-c1nc2ccccc2o1,?,3µM*,3.5µM*,2.8µM*,?
O=C(c1ccc(Br)cc1)N1CCN(CCc2ccncc2)CC1,nt,-7%,nt,nt,nt
COc1cc(/C=N/NS(=O)(=O)c2ccc3ccccc3c2)ccc1OCc1ccc(C(=O)O)cc1,?,0.34µM*,0.63µM*,2µM*,nt
CSc1nnc2c3ccccc3n(CCc3ccccc3)c2n1,-17%,-3%,-4%,10%,4µM*
O=C(CSCc1nc2cccnc2n1C1CCCCC1)NCc1cccc(Br)c1,nt,-5%,nt,nt,nt
Cc1ccc(C(=O)Nc2ccc3oc(-c4cccnc4)nc3c2)c(Cl)c1,nt,?,nt,nt,-5%
COc1ccccc1NC(=O)CSc1nnc(-c2ccc(NC(C)=O)cc2)n1C,-2%,-6%,-1%,7%,-5%
COc1ccc(N2CCN(C(=O)C(CC(C)C)NS(=O)(=O)c3ccc4nc(C)sc4c3)CC2)cc1 (stereo not given),nt,-4%,nt,nt,-10%
CCN(CC)C(=O)CSc1nc(-c2ccc(C)cc2)nc2c1Cc1c(CO)cnc(C)c1O2,nt,-8%,nt,nt,nt
C=CCn1c(-c2cccs2)nc2nc3ccccc3nc21,?,19µM*,29%,30%,2.8µM*
N/C(=N\OC(=O)CCC1CCCCC1)c1cccnc1,10%,19µM*,11%,-4%,17%
O=C(Nc1ccc(Cl)c(Cl)c1)N1CCC(c2ccccc2)C1 (stereo not given),nt,1.7µM*,nt,nt,nt
O=[N+]([O-])/C=C\c1ccc(N2CCCC2)c(F)c1,-9%,?,16%,27%,5.6µM*
COC(=O)c1ccc(OC(=O)/C=C/c2ccco2)cc1,3%,2.4µM*,0%,1%,nt
